Results on 14 compounds are retold here after PubChem BioAssay.

The nature of experiment [1]: inhibitors of TNFa-induced NFkB p65 translocation, primary screen, imaging, HUVEC, MLSMR starter and 10KST1 sets (AID 438).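 Also: compound added about 3h40 before a 20 min TNFalpha stimulation.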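 As to inhibition: signal is the nuclear over cytoplasmic p65 intensity ratio per well.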 As to conditions: HUVEC TNFa-induced p65 nuclear translocation; cell count: measured here: nuclei count (cytotoxicity indicator), at 2.08 µM; inhibition: at 2 µM, stronger effect = higher value, 0% TNFa-plus-vehicle, 100% no-TNFa wells.
A short description of experiment [2]: reduction of polyQ htt aggregates in cells – imaging, exon1htt(103Q)mCFP cells, high-content imaging, primary screen (AID 483;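 active = visual image review flags a hit and inhibition of aggregation exceeds 20%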;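 also: compound exposure lasted 3 days before fixation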;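 as to nuclei count: percent of the per-plate median nuclei count of sample wells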). As to conditions: exon1htt(103Q)mCFP cell line, aggregate imaging, at 2 µM; inhibition of aggregation: stronger effect = higher value; nuclei count: measured here: cell count, toxicity.
The nature of experiment [3]: endothelial E-selectin expression blockers – imaging, HUVEC, immunofluorescence, MLSMR starter and 10KST1 sets, primary screen (AID 487;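 active = visually confirmed hit in the image check and inhibition above 20%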;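 as to inhibition: signal is fraction of cell area covered by stained E-selectin grains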;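 as to nuclei count: 100% = median nuclei count of all wells on the same plate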). Conditions: HUVEC TNFalpha-induced E-selectin immunofluorescence imaging, at 2 µM; inhibition: stronger effect = higher value; nuclei count: measured here: cell number, toxicity.
Experiment [4] has as its target Voltage-gated potassium channel subunit beta-2 (Rattus norvegicus) (UniProt P62483). The experiment can be described thus: inhibitors of rat Kvbeta2 reductase activity – biochemical, NADPH fluorescence, primary screen (AID 622;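 active = fluorescence slope higher than the sample average by over 3 SD, cut at about -0.22 in these data, passing the limit was not always enough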;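 also: slope of raw intensity against log time taken from 70 to 1610 s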). As to conditions: recombinant KvBeta, 4-cyanobenzaldehyde reduction, at 10 µM, stronger effect = higher value.
For experiment [5] the target is unchanged. Put plainly: enhancers of rat Kvbeta2 NADPH turnover – biochemical, NADPH fluorescence, primary screen (AID 623;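 active = NADPH fluorescence slope more negative than the mean of all samples by about 3 SD, 99.7% confidence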;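 also: fluorescence intensity change per second fitted from 20 to 320 s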). Conditions: Recombinant KvBeta, NADPH fluorescence decrease slope, 10 min; at 10 µM; stronger effect = lower value.
For experiment [6], the target named is Alpha-2C adrenergic receptor (Homo sapiens) (UniProt P18825). The experiment can be described thus: compounds altering alpha2C-coupled GIRK flux – cell-based, HEK293 alpha2C/GIRK1/2, thallium flux, primary screen (AID 624;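 active = fluorescence slope after compound addition differing from the mean of all screened samples at 99.7% confidence, in either direction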;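 also: slope of fluorescence ratio to pre-addition baseline per second over 15 to 24 s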). Conditions: thallium flux BTC fluorescence, at 10 µM, actives lie on both sides.
Experiment [7] is described as follows: blockers of RIG-like receptor reporter activation – cell-based, Sendai virus stimulus, luciferase, 10K MLSCN set, TLR/RLR signaling modifier project, primary screen (AID 602276;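 active = inhibition at or above 50% at 10 µM; inactive = inhibition below 50%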;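 also: firefly luciferase from ISG56 promoter only with Renilla not read in this screen; 0% = Sendai virus plus DMSO and 100% = medium plus DMSO without virus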). Conditions: HEK293 RL24 IRF3 luciferase reporter, at 10 µM, stronger effect = higher value.
The nature of experiment [8]: TLR3 IRF3 reporter activation blockers – cell-based, poly I:C stimulus, luciferase, 10K MLSCN set, primary screen (AID 602277;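 active = inhibition of the reporter signal at or above 50%; inactive = inhibition below 50%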). Conditions: HEK293-TLR3 RL24 IRF3 luciferase reporter, at 10 µM, stronger effect = higher value.

Active and inactive are the calls of the source.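 The calls were made as follows, unless noted: active = inhibition above 20% together with a positive visual image hit; inconclusive = visual image hit but inhibition not above 20%; inactive = no visual image hit.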

Chain of Voltage-gated potassium channel subunit beta-2 (Rattus norvegicus) (P62483 whole entry, looked up): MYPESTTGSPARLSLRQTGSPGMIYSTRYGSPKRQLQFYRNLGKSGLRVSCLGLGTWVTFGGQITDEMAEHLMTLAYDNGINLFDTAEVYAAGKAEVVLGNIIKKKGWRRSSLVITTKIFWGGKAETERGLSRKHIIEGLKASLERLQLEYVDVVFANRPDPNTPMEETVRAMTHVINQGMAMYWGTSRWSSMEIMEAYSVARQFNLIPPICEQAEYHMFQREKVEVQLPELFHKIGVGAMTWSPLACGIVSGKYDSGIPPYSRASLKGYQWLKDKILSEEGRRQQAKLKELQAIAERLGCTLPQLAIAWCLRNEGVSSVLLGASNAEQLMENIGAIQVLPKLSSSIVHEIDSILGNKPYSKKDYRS
Chain of Alpha-2C adrenergic receptor (Homo sapiens) (P18825 whole entry, looked up): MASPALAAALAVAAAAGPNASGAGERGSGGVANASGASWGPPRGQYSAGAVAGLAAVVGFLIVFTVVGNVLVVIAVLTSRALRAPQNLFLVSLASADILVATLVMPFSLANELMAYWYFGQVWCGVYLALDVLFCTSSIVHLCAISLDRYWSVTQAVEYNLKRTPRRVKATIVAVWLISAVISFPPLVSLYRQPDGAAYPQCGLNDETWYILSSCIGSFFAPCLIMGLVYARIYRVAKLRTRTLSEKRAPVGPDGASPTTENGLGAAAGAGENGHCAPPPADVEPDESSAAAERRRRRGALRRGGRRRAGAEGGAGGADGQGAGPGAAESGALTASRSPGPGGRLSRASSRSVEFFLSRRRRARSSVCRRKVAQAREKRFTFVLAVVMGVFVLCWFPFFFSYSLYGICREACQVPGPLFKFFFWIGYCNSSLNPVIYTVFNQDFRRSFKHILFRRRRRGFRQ

As for `CCOc1ccccc1N(CC(=O)N1CCCCCC1)S(C)(=O)=O`, the cell count in experiment [1] stood at 358. Moreover, the inhibition is -10% (inactive) in experiment [1], -83.5% (inactive) in experiment [3], 9.48% (inactive) in experiment [7] and 19.4% (inactive) in experiment [8]. Moreover, the inhibition of aggregation in experiment [2] is -1.2% (inactive). The nuclei count in experiment [2] and in experiment [3] was 117% in each case. In addition, the fluorescence slope in experiment [4] was -0.447 (inactive). Further, the NADPH fluorescence slope in experiment [5] was -1.3e-05 (inactive). Further, in experiment [6], the slope was 0.00598 (inactive).

`CCOC(=O)N1CCN(C(=O)COc2cc(=O)n(C)c3ccccc23)CC1`: in experiment [1], the cell count came out at 341. The inhibition was 1.7% (inactive) in experiment [1], 1.7% (inactive) in experiment [3], -5.65% (inactive) in experiment [7] and -23.1% (inactive) in experiment [8]. The inhibition of aggregation in experiment [2] is -0.1% (inactive). Moreover, the nuclei count in experiment [2] came to 94.2%; in experiment [3] it was 118%. Further, the fluorescence slope in experiment [4] was -0.565 (inactive). Also, the NADPH fluorescence slope in experiment [5] is 4.1e-05 (inactive). Besides, the slope in experiment [6] is 0.00524 (inactive).

For `Cc1c(N=C2SCC(=O)N2c2c(C)n(C)n(-c3ccccc3)c2=O)c(=O)n(-c2ccccc2)n1C`, the cell count in experiment [1] is 592. Moreover, the inhibition in experiment [1] was 4.1% (inactive); in experiment [3], -66.8% (inactive); in experiment [7], 2.44% (inactive); in experiment [8], 13.3% (inactive). The inhibition of aggregation in experiment [2] was -7.8% (inactive). In addition, the nuclei count in experiment [2] was 113%; in experiment [3] it was 116%. Moreover, the fluorescence slope in experiment [4] is -0.482 (inactive). In addition, the NADPH fluorescence slope in experiment [5] was -3e-05 (inactive). The slope in experiment [6] is 0.00551 (inactive).

On to `COc1ccc(S(=O)(=O)Cc2ccc(C(=O)N3CCN(Cc4ccccc4)CC3)o2)cc1`, for which, in experiment [1], the cell count is 583. Further, the inhibition was -4.8% (inactive) in experiment [1], -37.7% (inactive) in experiment [3], -3.69% (inactive) in experiment [7] and 28.9% (inactive) in experiment [8]. In experiment [2], the inhibition of aggregation is 21.6% (inactive). Moreover, the nuclei count turned out to be 98.6% in experiment [2] and 121% in experiment [3]. In experiment [4], the fluorescence slope was -0.588 (inactive). In addition, the NADPH fluorescence slope in experiment [5] was -1.9e-05 (inactive). In addition, the slope in experiment [6] was 0.0068 (inactive).

`COc1ccc(CNC(=O)c2ccc(CN3CCOCC3)cc2)cc1`: the cell count in experiment [1] was 645. Also, the inhibition in experiment [1] was -7.8% (inactive); in experiment [3], 7.3% (inactive); in experiment [7], 7.5% (inactive); in experiment [8], -5.55% (inactive). Also, in experiment [2], the inhibition of aggregation was -5.7% (inactive). Moreover, the results for the nuclei count in experiment [2] and in experiment [3] were 103% and 147%, respectively. In experiment [4], the fluorescence slope was -0.472 (inactive). Moreover, the NADPH fluorescence slope in experiment [5] is -2.6e-05 (inactive). In experiment [6], the slope was 0.00567 (inactive).

With `CCCCOCCCNC(=O)COc1ccccc1`, the cell count in experiment [1] was determined as 360. The inhibition in experiment [1] is -3.4% (inactive); in experiment [3], -3.5% (inactive); in experiment [7] it was 17.8% (inactive); in experiment [8], 29.4% (inactive). For the same compound, the inhibition of aggregation in experiment [2] was -12.1% (inactive). The nuclei count was 113% in experiment [2] and 114% in experiment [3]. Further, the fluorescence slope in experiment [4] was -0.398 (inactive). Further, the NADPH fluorescence slope in experiment [5] is -6.8e-05 (inactive). In addition, the slope in experiment [6] was 0.00485 (inactive).

In the case of `COc1ccc(C)cc1NC(=O)CN1CCN(S(=O)(=O)c2ccc(Cl)cc2)CC1`, the cell count in experiment [1] came out at 409. Also, the inhibition was -1.5% (inactive) in experiment [1], -76.7% (inactive) in experiment [3], 5.97% (inactive) in experiment [7] and 15.6% (inactive) in experiment [8]. The inhibition of aggregation in experiment [2] is 4.2% (inactive). Besides, the nuclei count in experiment [2] came to 104%; in experiment [3], 98.9%. Further, the fluorescence slope in experiment [4] is -0.41 (inactive). For the same compound, the NADPH fluorescence slope in experiment [5] was -3e-05 (inactive). Further, in experiment [6], the slope is 0.0018 (inactive).

In the case of `c1ccc(CCc2nc(-c3cccnc3)no2)cc1`, in experiment [1], the cell count was determined as 647. Besides, the inhibition in experiment [1] is 3.1% (inactive); in experiment [3], -102% (inactive); in experiment [7], -30.7% (inactive); in experiment [8], -90.7% (inactive). The inhibition of aggregation in experiment [2] was 5% (inactive). Moreover, the results for the nuclei count in experiment [2] and in experiment [3] were 93% and 132%, respectively. Also, the fluorescence slope in experiment [4] was -0.636 (inactive). Besides, the NADPH fluorescence slope in experiment [5] is 1.1e-05 (inactive). The slope in experiment [6] is 0.00345 (inactive).

As for `CC(=O)N(CCc1ccccc1C)Cc1cc2cc3c(cc2[nH]c1=O)OCO3`, the cell count in experiment [1] stood at 251. Besides, the inhibition in experiment [1] is 12.1% (inactive); in experiment [3], -68.1% (inactive); in experiment [7], 8.48% (inactive); in experiment [8], 15.6% (inactive). Also, in experiment [2], the inhibition of aggregation is 1.2% (inactive). The figures for the nuclei count in experiment [2] and in experiment [3] were 86.1% and 116%, respectively. The fluorescence slope in experiment [4] was -0.592 (inactive). Besides, the NADPH fluorescence slope in experiment [5] is -6.2e-05 (inactive). In experiment [6], the slope was 0.00459 (inactive).

Turning to `CCOC(=O)C(C)C1(O)c2ccccc2-c2ncccc21` (centres undefined), in experiment [1], the cell count came out at 316. Besides, the inhibition in experiment [1] was 4.9% (inactive); in experiment [3], 6.6% (inactive); in experiment [7] it was 4.67% (inactive); in experiment [8], 8.95% (inactive). Further, in experiment [2], the inhibition of aggregation is -6.7% (inactive). The nuclei count worked out at 117% in experiment [2] and 97.7% in experiment [3]. The fluorescence slope in experiment [4] was -0.296 (inactive). The NADPH fluorescence slope in experiment [5] is -6.5e-05 (inactive). Also, in experiment [6], the slope was 0.00533 (inactive).

Regarding `CCOC(=O)Cc1csc(NC(=O)CSc2nnc(C(C)C)n2CC)n1`, the cell count in experiment [1] was 812. Also, the inhibition was -6.2% (inactive) in experiment [1], -33.7% (inactive) in experiment [3], 18.4% (inactive) in experiment [7] and 21.8% (inactive) in experiment [8]. Also, the inhibition of aggregation in experiment [2] is 13.4% (inactive). For the same compound, the nuclei count in experiment [2] came out at 89.5%; in experiment [3] it was 119%. In addition, the fluorescence slope in experiment [4] is -0.317 (inactive). Also, in experiment [5], the NADPH fluorescence slope was 1.9e-05 (inactive). The slope in experiment [6] was 0.00691 (inactive).

For the compound `CC(C)(C)NC(=O)CC(CC(=O)O)c1ccccc1` (centres undefined), the cell count in experiment [1] was determined as 584. Besides, the inhibition in experiment [1] was 2.9% (inactive); in experiment [3], -30.6% (inactive); in experiment [7], 12.7% (inactive); in experiment [8], 37.3% (inactive). For the same compound, in experiment [2], the inhibition of aggregation was -4.2% (inactive). Besides, the nuclei count in experiment [2] was found to be 85.7%; in experiment [3] it was 109%. The fluorescence slope in experiment [4] was -0.539 (inactive). Also, the NADPH fluorescence slope in experiment [5] is -3.4e-05 (inactive). Besides, the slope in experiment [6] was 0.008 (inactive).

Take `O=C(CCn1c(=O)oc2ccccc21)NCCN1CCOCC1`: the cell count in experiment [1] was found to be 653. In addition, the inhibition is -15.1% (inactive) in experiment [1], -9.1% (inactive) in experiment [3], -16.3% (inactive) in experiment [7] and -13% (inactive) in experiment [8]. The inhibition of aggregation in experiment [2] was 2.6% (inactive). In addition, the nuclei count turned out to be 110% in experiment [2] and 99.8% in experiment [3]. The fluorescence slope in experiment [4] is -0.58 (inactive). For the same compound, in experiment [5], the NADPH fluorescence slope was -5.4e-05 (inactive). Besides, in experiment [6], the slope was 0.00667 (inactive).

In the case of `CCN(CC)c1nc2cc(OC)ccc2cc1C#N`, the cell count in experiment [1] was 386. Also, the inhibition in experiment [1] is -7.8% (inactive); in experiment [3], -50.8% (inactive); in experiment [7], 12.7% (inactive); in experiment [8] it was 41% (inactive). Also, the inhibition of aggregation in experiment [2] is 8.6% (inactive). Also, the nuclei count came to 101% in experiment [2] and 114% in experiment [3]. Besides, the fluorescence slope in experiment [4] is -0.584 (inactive). Besides, the NADPH fluorescence slope in experiment [5] is -6.9e-06 (inactive). Also, in experiment [6], the slope is 0.00563 (inactive).
